In PubChem BioAssay (Tox21):
“And” between values parts separate entries of the source, which are not always exact repeats. Equal values may be shown once. Inconclusive results are not listed. The source made the active and inactive calls. Unless noted, the call rests on the fitted dose curve; in most records, active means well fitted curve in the direction sought with a large enough effect in the repeat runs; inconclusive means weak or mixed curves; inactive means no such curve, though single readings can be large; an effect the other way counts as inactive or inconclusive.

Experiments:
[1] = qHTS assay to identify small molecule antagonists of the thyroid receptor (TR) signaling pathway - cell viability counter screen (AID 743064); further: nearly all actives have a fitted effect of over 50% in size; further: potency means the concentration at half of the fitted maximal effect
Method in brief: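 Fluorescence from CellTiter-Fluor, added after 23.5 h exposure at 37 °C, reported viability of GH3.TRE-Luc cells co-treated with compound and 1 nM T3. Measured in the same wells as the luciferase TR readout.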

[2] = qHTS assay to identify small molecule antagonists of the thyroid receptor (TR) signaling pathway (AID 743065); further: nearly all actives have a fitted effect of over 55% in size; further: potency means the concentration at half of the fitted maximal effect
Method in brief: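 GH3.TRE-Luc rat pituitary cells carrying two TR response elements driving luciferase were plated for 4 h, given compound plus 1 nM T3 (final), and incubated 23.5 h at 37 C. ONE-Glo luminescence measured reporter inhibition; CellTiter-Fluor fluorescence tracked cytotoxicity.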

[3] = tested on: thyroid hormone receptor (rat, GH3 cells); assay: qHTS assay to identify small molecule agonists of the thyroid receptor (TR) signaling pathway (AID 743066; calls by dose curve; further: potency means the concentration at half of the fitted maximal effect)
[4] = target: Estrogen receptor (Homo sapiens) (UniProt P03372); assay: qHTS assay to identify small molecule antagonists of the estrogen receptor alpha (ER-alpha) signaling pathway (AID 743069; active means well fitted curve in the direction sought with a large enough effect in the signal ratio in the repeat runs, not every such curve was filed as active; the % refers to the signal ratio)
Method in brief: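 HEK293 cells stably carrying an ER-alpha-UAS-bla beta-lactamase reporter were pre-cultured overnight in 2% charcoal-stripped FBS medium. Test compounds in DMSO were added together with 17beta-estradiol for 18 hr at 37C. Read-out was fluorescence after 2 hr with LiveBLAzer B/G FRET substrate at room temperature.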

[5] = qHTS assay to identify small molecule antagonists of the estrogen receptor alpha (ER-alpha) signaling pathway - cell viability counter screen (AID 743074; calls by dose curve; further: nearly all actives have a fitted effect of over 45% in size; further: potency means the concentration at half of the fitted maximal effect)
[6] = target: Estrogen receptor (Homo sapiens) (UniProt P03372); assay: qHTS assay to identify small molecule agonists of the estrogen receptor alpha (ER-alpha) signaling pathway (AID 743075; calls by dose curve)
[7] = target: Estrogen receptor (Homo sapiens) (UniProt P03372); assay: qHTS assay to identify small molecule agonists of the estrogen receptor alpha (ER-alpha) signaling pathway using the BG1 cell line (AID 743079); settings: BG1Luc4E2 cells, ERE-luciferase agonist, 22 h; activation: at 70.3 µM (top of the series); further: nearly all actives have a fitted effect of over 20% in size
[8] = qHTS assay to identify small molecule antagonists of the estrogen receptor alpha (ER-alpha) signaling pathway using the BG1 cell line (AID 743080; calls by dose curve;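 further: BG1 cells stimulated with 17beta-estradiol alongside compound; nearly all actives have a fitted effect of over 25% in size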; further: potency means the concentration at half of the fitted maximal effect)
Method in brief: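 Quantitative HTS on the Tox21 10K library: BG1 cells with endogenous ER-alpha and ERE-luciferase reporter, 17beta-estradiol stimulation, 21.5 h compound exposure, luminescence endpoint with parallel fluorescence cytotoxicity counter-read.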

[9] = qHTS assay to identify small molecule antagonists of the estrogen receptor alpha (ER-alpha) signaling pathway using the BG1 cell line - cell viability counter screen (AID 743081);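 further: compound given together with 17beta-estradiol as the ER stimulus; nearly all actives have a fitted effect of over 45% in size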; further: potency means the concentration at half of the fitted maximal effect
Aromatase (Homo sapiens) = Aromatase (Homo sapiens) (UniProt P11511); assay: qHTS assay to identify aromatase inhibitors (AID 743083); further: nearly all actives have a fitted effect of over 55% in size; further: potency means the concentration at half of the fitted maximal effect
[10] = qHTS assay to identify aromatase inhibitors - cell viability counter screen (AID 743084);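 further: cells stimulated with testosterone during compound exposure; nearly all actives have a fitted effect of over 55% in size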; further: potency means the concentration at half of the fitted maximal effect
[11] = target: Aryl hydrocarbon receptor (Homo sapiens) (UniProt P35869); assay: qHTS assay to identify small molecule that activate the aryl hydrocarbon receptor (AhR) signaling pathway (AID 743085);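 further: HG2L7.5c1 human HepG2 liver cells with stably integrated DRE-driven firefly reporter; nearly all actives have a fitted effect of over 15% in size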
Method in brief: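 Cell line HG2L7.5c1 (human hepatoma, 20× DRE-luc). Plated, 5 h 37C, compound/DMSO added, 24 h 37C. CellTiter-Fluor 30 min 37C → fluorescence; then ONE-Glo 30 min RT → luminescence.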

[12] = qHTS assay to identify small molecule that activate the aryl hydrocarbon receptor (AhR) signaling pathway - cell viability counter screen (AID 743086); further: nearly all actives have a fitted effect of over 45% in size; further: potency means the concentration at half of the fitted maximal effect
Method in brief: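 HepG2-AhR-luc (HG2L7.5c1) cells, 4000/well, were preincubated 5 h at 37C, exposed to compound in qHTS format for 24 hr at 37C, then given CellTiter-Fluor for 30 min; viability was read as fluorescence in the reporter wells.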

[13] = target: Peroxisome proliferator-activated receptor gamma (Homo sapiens) (UniProt P37231); assay: qHTS assay to identify small molecule agonists of the peroxisome proliferator-activated receptor gamma (PPARg) signaling pathway (AID 743094; active means well fitted activation curve with a large enough effect in the signal ratio in the repeat runs, not every such curve was filed as active; the % refers to the signal ratio)
Method in brief: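 Beta-lactamase FRET fluorescence was the read-out after a 1 h room-temperature substrate step, following 17 h compound treatment at 37C of HEK293H cells expressing a UAS-driven bla reporter responsive to PPARg.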

[14] = target: Peroxisome proliferator-activated receptor gamma (Homo sapiens) (UniProt P37231); assay: qHTS assay to identify small molecule antagonists of the peroxisome proliferator-activated receptor gamma (PPARg) signaling pathway (AID 743191; calls by dose curve; further: nearly all actives have a fitted effect of over 30% in size)
Method in brief: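 GeneBLAzer PPARg UAS-bla HEK293H cells carrying a UAS-driven beta-lactamase reporter were plated at 3000 cells/well, preincubated 5 h at 37C, then given compound for 17 h at 37C; LiveBLAzer B/G FRET substrate was read after 1 h at room temperature.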

[15] = qHTS assay to identify small molecule antagonists of the peroxisome proliferator-activated receptor gamma (PPARg) signaling pathway - cell viability counter screen (AID 743194); settings: Potency: co-treated with 50 nM rosiglitazone unless noted; further: nearly all actives have a fitted effect of over 55% in size; further: potency means the concentration at half of the fitted maximal effect
Method in brief: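 PPARg-UAS-bla HEK293H cells were plated, rested 5 h at 37 C, then treated with compounds plus rosiglitazone (50 nM final) for 17 h at 37 C; viability was then read by CellTiter-Glo luminescence after 30 min at room temperature.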

[16] = qHTS assay for small molecule agonists of the antioxidant response element (ARE) signaling pathway - cell viability counter screen (AID 743203; calls by dose curve; further: nearly all actives have a fitted effect of over 55% in size; further: potency means the concentration at half of the fitted maximal effect)
Method in brief: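 HepG2 cells carrying ARE-driven beta-lactamase; 2,000 cells/well; 5 hrs plating; compound pinned from DMSO; 16 hrs 37C/5% CO2; CellTiter-Glo added; 30 min RT; luminescence.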

[17] = qHTS assay for small molecule activators of the heat shock response signaling pathway - cell viability counter screen (AID 743209); further: nearly all actives have a fitted effect of over 50% in size; further: potency means the concentration at half of the fitted maximal effect
Method in brief: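 Luminescence from CellTiter-Glo, added after the beta-lactamase FRET read, gave the viability signal. Cells were HSE-bla HeLa treated with DMSO-dissolved compounds for 5 h at 37 C following overnight plating.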

[18] = qHTS assay for small molecule activators of the heat shock response signaling pathway (AID 743210; active means well fitted activation curve with a large enough effect in the signal ratio in the repeat runs, with a control signal flat, not every such curve was filed as active; the % refers to the signal ratio)
Method in brief: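 HSE-bla HeLa cells (beta-lactamase reporter under heat shock response elements) were exposed to compounds for 5 h at 37 C, then loaded with LiveBLAzer B/G FRET substrate for 2.5 h at room temperature before fluorescence reading.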

[19] = qHTS assay for small molecule agonists of the antioxidant response element (ARE) signaling pathway (AID 743202; active means well fitted activation curve with a large enough effect in the signal ratio in the repeat runs, not every such curve was filed as active; the % refers to the signal ratio)
Method in brief: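 Read-out: LiveBLAzer B/G FRET substrate fluorescence after 2 h at room temperature, following 16 h compound treatment at 37 C of HepG2 cells carrying an ARE-driven beta-lactamase reporter.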

Measured: Potency

Aryl hydrocarbon receptor (Homo sapiens), sequence (P35869 whole entry, looked up): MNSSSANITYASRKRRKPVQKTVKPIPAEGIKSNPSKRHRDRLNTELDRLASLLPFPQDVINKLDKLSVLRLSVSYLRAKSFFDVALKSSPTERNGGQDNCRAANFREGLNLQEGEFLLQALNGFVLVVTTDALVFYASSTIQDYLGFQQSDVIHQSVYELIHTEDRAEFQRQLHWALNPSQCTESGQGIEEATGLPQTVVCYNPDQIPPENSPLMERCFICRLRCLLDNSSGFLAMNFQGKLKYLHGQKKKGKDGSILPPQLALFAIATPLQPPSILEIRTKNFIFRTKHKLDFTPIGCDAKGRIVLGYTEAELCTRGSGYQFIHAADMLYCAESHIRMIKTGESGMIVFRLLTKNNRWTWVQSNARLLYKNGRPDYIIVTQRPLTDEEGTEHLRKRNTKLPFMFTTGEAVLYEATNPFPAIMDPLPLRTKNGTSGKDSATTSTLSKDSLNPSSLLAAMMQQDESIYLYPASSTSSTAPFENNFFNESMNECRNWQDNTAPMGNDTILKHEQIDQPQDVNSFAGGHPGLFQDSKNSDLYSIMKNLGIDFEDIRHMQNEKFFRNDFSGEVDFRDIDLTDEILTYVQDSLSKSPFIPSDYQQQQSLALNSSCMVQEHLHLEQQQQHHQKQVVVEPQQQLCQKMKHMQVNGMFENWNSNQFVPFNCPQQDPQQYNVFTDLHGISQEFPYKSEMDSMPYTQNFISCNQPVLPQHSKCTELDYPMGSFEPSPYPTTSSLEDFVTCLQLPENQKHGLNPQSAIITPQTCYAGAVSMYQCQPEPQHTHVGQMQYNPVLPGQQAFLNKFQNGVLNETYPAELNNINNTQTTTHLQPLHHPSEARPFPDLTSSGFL
Estrogen receptor (Homo sapiens), sequence (P03372 whole entry, looked up): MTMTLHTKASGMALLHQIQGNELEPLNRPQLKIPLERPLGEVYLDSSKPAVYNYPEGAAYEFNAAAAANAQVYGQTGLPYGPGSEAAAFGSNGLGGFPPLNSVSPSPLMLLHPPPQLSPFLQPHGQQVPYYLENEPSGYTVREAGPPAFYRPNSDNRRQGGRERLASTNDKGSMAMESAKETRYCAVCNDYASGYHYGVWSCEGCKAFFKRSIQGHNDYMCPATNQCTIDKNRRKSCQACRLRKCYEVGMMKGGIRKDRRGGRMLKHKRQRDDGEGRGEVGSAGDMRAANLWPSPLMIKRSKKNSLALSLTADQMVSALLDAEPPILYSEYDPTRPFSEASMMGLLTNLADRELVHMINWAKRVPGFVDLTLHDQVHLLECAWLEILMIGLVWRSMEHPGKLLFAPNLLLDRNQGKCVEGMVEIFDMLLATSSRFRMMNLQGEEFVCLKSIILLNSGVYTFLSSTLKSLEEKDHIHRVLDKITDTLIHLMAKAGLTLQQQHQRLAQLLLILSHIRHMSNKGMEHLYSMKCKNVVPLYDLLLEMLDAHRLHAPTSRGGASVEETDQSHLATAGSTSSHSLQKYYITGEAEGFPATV
Aromatase (Homo sapiens), sequence (P11511 whole entry, looked up): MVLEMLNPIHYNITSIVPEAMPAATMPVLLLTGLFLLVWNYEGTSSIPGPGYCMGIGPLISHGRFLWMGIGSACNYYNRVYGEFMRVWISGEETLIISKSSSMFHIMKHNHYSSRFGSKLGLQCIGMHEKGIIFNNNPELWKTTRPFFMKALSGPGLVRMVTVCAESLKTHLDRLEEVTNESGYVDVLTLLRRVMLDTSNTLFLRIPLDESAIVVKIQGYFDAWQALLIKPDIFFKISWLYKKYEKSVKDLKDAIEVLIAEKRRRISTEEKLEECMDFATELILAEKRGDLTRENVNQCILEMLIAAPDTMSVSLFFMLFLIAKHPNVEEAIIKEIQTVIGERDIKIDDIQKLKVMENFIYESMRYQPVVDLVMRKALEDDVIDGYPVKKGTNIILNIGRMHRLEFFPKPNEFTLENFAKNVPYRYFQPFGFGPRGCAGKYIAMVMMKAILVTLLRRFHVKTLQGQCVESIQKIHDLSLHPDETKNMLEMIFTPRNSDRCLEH
Peroxisome proliferator-activated receptor gamma (Homo sapiens), sequence (P37231 whole entry, looked up): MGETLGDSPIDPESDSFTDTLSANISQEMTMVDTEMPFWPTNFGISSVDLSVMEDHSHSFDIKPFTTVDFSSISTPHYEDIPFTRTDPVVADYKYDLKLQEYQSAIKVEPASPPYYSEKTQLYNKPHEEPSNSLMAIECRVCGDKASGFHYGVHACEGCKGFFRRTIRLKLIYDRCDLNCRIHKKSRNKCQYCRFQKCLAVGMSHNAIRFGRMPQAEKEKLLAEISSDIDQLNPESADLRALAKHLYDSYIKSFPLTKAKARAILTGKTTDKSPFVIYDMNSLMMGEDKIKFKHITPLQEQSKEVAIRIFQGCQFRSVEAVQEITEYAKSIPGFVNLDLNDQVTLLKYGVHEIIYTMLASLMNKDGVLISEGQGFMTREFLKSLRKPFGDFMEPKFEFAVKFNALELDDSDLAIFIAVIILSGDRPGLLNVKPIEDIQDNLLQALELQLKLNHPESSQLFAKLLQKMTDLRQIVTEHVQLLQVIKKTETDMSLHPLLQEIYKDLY

CCC1(CC)C(=O)N=C(O)NC1=O
not listed: [19]
inactive: all other assays above

CCN(CC)CCN1C(=O)CN=C(c2ccccc2F)c2cc(Cl)ccc21
active: [1] 29.8 µM | [2] 23.7 µM
not listed: [11] | [19]
inactive: all other assays above

CC(C)Br
not listed: [11]
inactive: all other assays above

C=CCBr
not listed: [11] | [12] | [15]
inactive: all other assays above

OCC(Br)CBr (stereo not drawn)
not listed: [13] | [15]
inactive: all other assays above

C=CCOC(=O)c1ccccc1N
not listed: [11]
inactive: all other assays above

CC(C)NCC(O)c1ccccc1Cl (stereo not drawn)
inactive: all assays above

CCOC(=O)Cc1ccccc1
not listed: [14]
inactive: all other assays above

CC(C)c1c(CN(C)C(C)Cc2ccccc2)n(C)n(-c2ccccc2)c1=O (stereo not drawn)
active: [2] 11.4 µM
not listed: [14] | [15] | [19]
inactive: all other assays above

O=P(Cl)(Cl)Cl
inactive: all assays above

O=NN(CCO)CCO
not listed: [17]
inactive: all other assays above

CC(C)[C@@H](Nc1ccc(C(F)(F)F)cc1Cl)C(=O)OC(C#N)c1cccc(Oc2ccccc2)c1 (stereo partly drawn)
not listed: [6] | [13] | [14] | [18] | [19]
inactive: all other assays above

C=C(C)C(=O)[O][Sn]([CH2]CCC)([CH2]CCC)[CH2]CCC
active: [1] 0.433 µM | [2] 0.306 µM | [3] 30.6 nM | [5] 1740 nM | [8] 344 nM | [9] 1370 nM | Aromatase (Homo sapiens) 3.86 µM | [10] 2.73 µM | [12] 2730 nM | [16] 433 nM | [17] 1100 nM

CCCCN(CCCC)C(=S)[S-].CCCCN(CCCC)C(=S)[S-].[Ni+2]
not listed: [7] | [11] | [15]
inactive: all other assays above

O=[N+]([O-])c1ccc(Cl)c(Cl)c1Cl
not listed: [6] | [13] | [19]
inactive: all other assays above

BrCCCBr
not listed: [4] | [6] | [7] | [8] | [13] | [14]
inactive: all other assays above

CCCCON=O
not listed: [4] | [6] | [7] | [8]
inactive: all other assays above

CC(Cc1ccc(O)cc1)NCC(O)c1cc(O)cc(O)c1 (stereo not drawn)
not listed: [5] | [7]
inactive: all other assays above

Cc1cc2c3c(c1)C(c1ccccc1)=N[C@@H](NC(=O)c1ccncc1)C(=O)N3CC2
active: [2] 24.3 µM
not listed: [5] | [9] | [13] | [14] | [15]
inactive: all other assays above

CSC(C)(C)/C=N/O
not listed: [7] | [13] | [14] | [15] | [19]
inactive: all other assays above

CC(C)(C)c1ccc(OP(=O)(Oc2ccccc2)Oc2ccccc2)cc1
active: [1] 27.5 µM | [2] 27.5 µM
not listed: [4] | [7] | [12] | [14] | [15] | [17] | [19]
inactive: all other assays above

CNC(C)(C)Cc1ccccc1
not listed: [4] | [6] | [7] | [13]
inactive: all other assays above

COC(=O)c1ccccc1S(=O)(=O)NC(=O)Nc1nc(C)nc(OC)n1
not listed: [4] | [6] | [7] | [8] | [13] | [14]
inactive: all other assays above

C=CC(=O)[O][Sn]([CH2]CCC)([CH2]CCC)[CH2]CCC
inactive: [11]
active: [1] 0.969 µM | [2] 0.611 µM | [3] 193 nM | [5] 1100 nM | [8] 433 nM | [9] 5450 nM | Aromatase (Homo sapiens) 5.45 µM | [10] 3.44 µM | [12] 4330 nM | [15] 389 nM | [16] 686 nM | [17] 3090 nM

C=CC(=C)C
not listed: [7] | [8] | [11] | [18]
inactive: all other assays above

CCCCC(CC)COC(=O)OOC(C)(C)C (stereo not drawn)
active: [17] 49000 nM
not listed: [4] | [6] | [7] | [8] | [14] | [18]
inactive: all other assays above

CN(C)C(=S)SSC(=S)N(C)C
active: [1] 133 nM and 9.55 µM and 21.7 nM | [2] 94.4 nM and 269 nM and 15.4 nM | Aromatase (Homo sapiens) 188 nM and 47.9 nM and 15.4 nM | [10] 944 nM and 75.9 nM and 54.5 nM | [16] 60.3 µM and 13.7 µM and 18.8 µM
inactive: [3] | [4] | [5] | [6] | [9] | [11] | [17]

CCNS(=O)(=O)C(F)(F)C(F)(F)C(F)(F)C(F)(F)C(F)(F)C(F)(F)C(F)(F)C(F)(F)F
not listed: [4] | [6] | [7] | [8] | [16] | [19]
inactive: all other assays above

N#CSCc1ccccc1
not listed: [6] | [12] | [14]
inactive: all other assays above

CCCCn1cc[n+](C)c1.[Cl][Fe-]([Cl])([Cl])[Cl]
inactive: [1] | [2] | [3] | [5] | [9] | Aromatase (Homo sapiens) | [10] | [11] | [12] | [16] | [17]
